# Inconclusive results are not listed. A call without a number means that no potency is given here. Unmarked numbers belong to inactive results. Calls of active or inactive are those of the source. Unless noted, the call rests on the fitted dose curve.
# Tests used:
# [1] = qHTS for Inhibitors of the Functional Ribonucleoprotein Complex (vRNP) of Lassa (LASV) Arenavirus: LASV Primary Screen - GLuc reporter signal (AID 1347082; calls by dose curve; tested in HEK293 reporter line; further: nearly all actives have a fitted effect of over 60% in size; on activity change, negative = inhibition: series mostly up to about 57 µM)
# [2] = qHTS for Inhibitors of the Functional Ribonucleoprotein Complex (vRNP) of Lassa (LASV) Arenavirus: Viability assay - alamar blue signal for LASV Primary Screen (AID 1347083; calls by dose curve; tested in HEK293 reporter line; further: nearly all actives have a fitted effect of over 80% in size; on activity change, negative = reduced viability: series mostly up to about 57 µM)
# [3] = qHTS for Inhibitors of the Functional Ribonucleoprotein Complex (vRNP) of Lymphocytic Choriomeningitis Arenaviruses (LCMV): Viability assay - alamar blue signal for LCMV Primary Screen (AID 1347085; calls by dose curve; tested in HEK293 reporter line; further: nearly all actives have a fitted effect of over 80% in size; on activity change, negative = lower viability: series mostly up to about 57 µM)
# [4] = biological target: Nucleoprotein (Lymphocytic choriomeningitis virus (strain Armstrong)) (UniProt P09992); experiment: qHTS for Inhibitors of the Functional Ribonucleoprotein Complex (vRNP) of Lymphocytic Choriomeningitis Arenaviruses (LCMV): LCMV Primary Screen - GLuc reporter signal (AID 1347086); further: nearly all actives have a fitted effect of over 70% in size; on activity change, negative = inhibition: series mostly up to about 57 µM
# Potency means the concentration at half of the fitted maximal effect.
# Chain of Nucleoprotein (Lymphocytic choriomeningitis virus (strain Armstrong)) (P09992 whole entry, looked up): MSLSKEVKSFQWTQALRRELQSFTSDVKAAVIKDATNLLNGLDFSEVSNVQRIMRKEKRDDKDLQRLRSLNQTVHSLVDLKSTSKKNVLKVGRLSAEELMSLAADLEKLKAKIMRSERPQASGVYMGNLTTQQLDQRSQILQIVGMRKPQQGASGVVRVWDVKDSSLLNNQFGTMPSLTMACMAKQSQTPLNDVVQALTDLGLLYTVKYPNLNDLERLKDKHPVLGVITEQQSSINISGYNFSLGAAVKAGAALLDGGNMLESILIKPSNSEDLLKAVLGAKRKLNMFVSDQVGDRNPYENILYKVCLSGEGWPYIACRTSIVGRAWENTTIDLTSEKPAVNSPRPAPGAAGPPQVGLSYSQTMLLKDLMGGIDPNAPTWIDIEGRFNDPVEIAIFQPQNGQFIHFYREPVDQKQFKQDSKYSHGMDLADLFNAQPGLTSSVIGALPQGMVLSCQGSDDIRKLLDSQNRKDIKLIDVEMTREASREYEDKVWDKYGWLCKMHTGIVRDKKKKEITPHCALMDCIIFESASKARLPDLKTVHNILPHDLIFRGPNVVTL
SMILES,Potency [1],Potency [2],Potency [3],Potency [4],"activity change, negative = inhibition [1]","activity change, negative = reduced viability [2]","activity change, negative = lower viability [3]","activity change, negative = inhibition [4]"
COc1c2ccoc2nc2c(OC)c(OCC(OC(C)=O)C(C)(C)O)ccc12 (stereo not given),inactive,inactive,inactive,inactive,–,–,–,–
Nc1nc2c(ncn2[C@@H]2O[C@H](COP(=O)(O)OP(=O)(O)O)[C@@H](O)[C@H]2O)c(=O)[nH]1,inactive,inactive,inactive,inactive,–,–,–,–
CC(C)N(CCCNC(=O)Nc1ccc(C(C)(C)C)cc1)C[C@H]1O[C@@H](n2cc(Br)c3c(N)ncnc32)[C@H](O)[C@H]1O,inactive,inactive,inactive,inactive,–,–,–,–
CC1=CC2OC3CC4OC(=O)C=CC=CC(=O)OCCC(C)C(O)C(=O)OCC2(CC1)C4(C)C31CO1 (stereo not given),inactive,inactive,inactive,inactive,–,–,–,–
COc1cc2c(c(OC)c1OC)-c1c(cc3c(c1OC)OCO3)CC(C)C(C)(O)C2OC(=O)c1ccccc1 (stereo not given),inactive,inactive,inactive,inactive,–,–,–,–
O=C(O)COc1ccc(Cl)cc1CO,inactive,inactive,inactive,inactive,–,–,–,–
CCCCCc1c2c(cc(O)c1C(=O)O)OC(=O)c1cc(C(=O)CCCC)c(OC)cc1O2,inactive,inactive,inactive,inactive,–,–,–,–
COC(=O)C=CC(=O)OC,6.11 µM (active),4.85 µM (active),3.06 µM (active),4.85 µM (active),–,–,–,–
COc1ccc([C@@]23Oc4cc(OC)cc(OC)c4[C@]2(O)[C@H](O)[C@H](C(=O)N(C)C)[C@H]3c2ccccc2)cc1,inactive,inactive,inactive,inactive,–,–,–,–
C[C@@H]1O[C@@H](O[C@H]2[C@H](O)[C@@H](O)[C@H](Oc3c(-c4ccc(O)cc4)oc4cc(O)cc(O)c4c3=O)O[C@@H]2CO)[C@H](O)[C@H](O)[C@H]1O,inactive,inactive,inactive,inactive,–,–,–,–
N#CC(=C1Nc2ccccc2S1)c1ccnc(OCc2ccc(CN3CCOCC3)cc2)n1,7.69 µM (active),4.32 µM (active),1.93 µM (active),1.72 µM (active),–,–,–,–
CC(C)(C)[N+]([O-])=Cc1ccc(S(=O)(=O)O)cc1S(=O)(=O)O,inactive,inactive,inactive,inactive,–,–,–,–
CC(C)=CCC[C@](C)(O)C1CC[C@]2(C)C1[C@H](O)CC1[C@@]3(C)CC[C@H](O[C@@H]4O[C@H](CO)[C@@H](O)[C@H](O)[C@H]4O[C@@H]4O[C@H](CO)[C@@H](O)[C@H](O)[C@H]4O)C(C)(C)C3CC[C@]12C (stereo not given in full),inactive,inactive,inactive,inactive,–,–,–,–
Cc1ccc2ccccc2n1,inactive,inactive,inactive,inactive,–,–,–,–
Cc1nc(C(N)=O)nc2ccccc12,inactive,inactive,inactive,inactive,–,–,–,–
CC(=O)OC1c2c(ccc3ccc(=O)oc23)OC(C)(C)C1OC(=O)CC(C)C (stereo not given),inactive,inactive,inactive,inactive,–,–,–,–
C/C=C(/C)C(=O)OC1Cc2c(ccc3ccc(=O)oc23)OC1(C)C (stereo not given),inactive,inactive,inactive,inactive,–,–,–,–
COC1=C(C)C(=O)O[C@]12C(=O)C(C)=C1CCCCN3[C@H]([C@@H]4C[C@H](C)C(=O)O4)CC[C@]132,inactive,inactive,inactive,inactive,–,–,–,–
CCCCC[C@H](O)C=C[C@H]1[C@H](O)CC(=O)[C@H]1CCCCCCC(=O)O,inactive,inactive,inactive,inactive,–,–,–,–
CC(C)C1Oc2cc3oc(=O)ccc3cc2C1=O (stereo not given),inactive,inactive,inactive,inactive,–,–,–,–

SMILES,Potency [1],Potency [2],Potency [3],Potency [4],"activity change, negative = inhibition [1]","activity change, negative = reduced viability [2]","activity change, negative = lower viability [3]","activity change, negative = inhibition [4]"
CC(=O)NCC(=O)N1[C@H]2CC[C@H]1c1cc(Nc3ncc(C(F)(F)F)c(NC4CCC4)n3)ccc12,inactive,3.43 µM (active),9.68 µM (active),inactive,–,–,–,–
C/C=C/C=C/CO,inactive,inactive,inactive,inactive,–,–,–,–
O=c1oc(-c2ccc(O)c(O)c2)cc2cccc(O)c12,inactive,inactive,inactive,inactive,–,–,–,–
CCCCC/C=C\C/C=C\C[C@H](O)/C=C/C=C\CCCC(=O)O,–,–,–,–,6.73% [at 0.757 µM],15% [at 0.757 µM],7.12% [at 0.757 µM],11.5% [at 0.757 µM]
C/C(=C\COc1ccc2ccc(=O)oc2c1)CC[C@@H](O)C(C)(C)O,inactive,inactive,inactive,inactive,–,–,–,–
CC/C=C\CCCCO,inactive,inactive,inactive,inactive,–,–,–,–
C[C@@H]1[C@H](C)CC[C@]2(C(=O)O)CC[C@]3(C)C(=CC[C@@H]4[C@@]5(C)C[C@@H](O)[C@H](O)[C@@](C)(CO)[C@H]5CC[C@]43C)[C@@H]12,inactive,inactive,inactive,inactive,–,–,–,–
CC12CCC(=O)C=C1CCC1C2CCC2(C)C(C(=O)CO)CC(O)C12 (stereo not given),inactive,inactive,inactive,inactive,–,–,–,–
OCC(O)C(O)C(O)CO (stereo not given),inactive,inactive,inactive,inactive,–,–,–,–
CC1=C[C@H]2[C@]3(O)C(C=C(CO)C[C@]2(O)C1=O)[C@@H]1C(C)(C)[C@]1(O)[C@H](O)[C@H]3C (stereo not given in full),inactive,inactive,inactive,inactive,–,–,–,–
CCCCC/C=C\C/C=C\C/C=C\C=C\C(O)CCCC(=O)O (stereo not given),–,–,–,–,-8.78% [at 0.757 µM],7.65% [at 0.757 µM],16.2% [at 0.757 µM],-6.07% [at 0.757 µM]
O=C(CCCO)CCCCCCCCC[C@H]1N[C@H](CO)[C@@H](O)[C@@H]1O,inactive,inactive,inactive,inactive,–,–,–,–
NC(=O)Nc1sc(-c2ccc(F)cc2)cc1C(N)=O,0.432 µM (active),0.273 µM (active),0.137 µM (active),0.273 µM (active),–,–,–,–
CC(C)CC(=O)OC(C)(C)[C@@H]1Cc2c(ccc3ccc(=O)oc23)O1,inactive,inactive,inactive,inactive,–,–,–,–
CCC(C)(O)C(=O)N[C@H]1CCCN1C(=O)/C=C/c1ccccc1 (stereo not given in full),inactive,inactive,inactive,inactive,–,–,–,–
O=C(OCC1OC(Oc2ccc(O)cc2)C(O)C(O)C1O)c1ccccc1 (stereo not given),inactive,inactive,inactive,inactive,–,–,–,–
O=c1cc(-c2ccc(O)cc2)oc2c([C@@H]3O[C@H](CO)[C@@H](O)[C@H](O)[C@H]3O)c(O)c([C@@H]3O[C@H](CO)[C@@H](O)[C@H](O)[C@H]3O)c(O)c12,inactive,inactive,inactive,inactive,–,–,–,–
CCC(=O)NC[C@H](Cc1ccc(OCCc2nc(-c3ccccc3)oc2C)cc1)NC(C)=CC(=O)c1ccc(C(F)(F)F)cc1,inactive,inactive,inactive,inactive,–,–,–,–
CC(=O)Nc1nc(C)c(-c2ccc(Cl)c(S(=O)(=O)NCCO)c2)s1,2.43 µM (active),1.37 µM (active),0.685 µM (active),0.544 µM (active),–,–,–,–
COc1cccc(OC)c1C(=O)O,inactive,inactive,inactive,inactive,–,–,–,–

SMILES,Potency [1],Potency [2],Potency [3],Potency [4],"activity change, negative = inhibition [1]","activity change, negative = reduced viability [2]","activity change, negative = lower viability [3]","activity change, negative = inhibition [4]"
C=C1C[C@H](O)[C@@H]2[C@H](OC(=O)[C@H]2C)[C@H]2[C@H](C)[C@@H](O)C[C@@H]12,inactive,inactive,inactive,inactive,–,–,–,–
CCn1c(-c2nonc2N)nc2cncc(CNC3CCNCC3)c21,24.3 µM (active),17.2 µM (active),24.3 µM (active),38.5 µM (active),–,–,–,–
O=c1c(O)c(-c2ccc(O[C@@H]3O[C@H](CO)[C@@H](O)[C@H](O)[C@H]3O)c(O)c2)oc2cc(O)cc(O)c12,inactive,inactive,inactive,inactive,–,–,–,–
CCN(CC)CCNC(=O)c1c(C)[nH]c(C=C2C(=O)Nc3ccc(F)cc32)c1C,44.4 µM (active),7.89 µM (active),49.8 µM (active),44.4 µM (active),–,–,–,–
CC/C=C\CCCCCCCCCCOC(C)=O,inactive,inactive,inactive,inactive,–,–,–,–
COc1c2n(C)ccc3c-2n(c(=O)c1=O)c1ccccc31,inactive,inactive,inactive,inactive,–,–,–,–
OCCNC1CCCc2c1[nH]c1ccc(-c3ccccc3)cc21 (stereo not given),inactive,inactive,inactive,inactive,–,–,–,–
CC(c1c(O)c2ccccc2[nH]c1=O)C1(C)CCC(O)C(C)(C)O1 (stereo not given),inactive,inactive,inactive,inactive,–,–,–,–
C[C@H]1[C@H](C)CC[C@]2(C)CC[C@]3(C)C(=CC(=O)C4[C@@]5(C)CC[C@H](O)C(C)(C)C5CC[C@]43C)[C@H]12 (stereo not given in full),inactive,inactive,inactive,inactive,–,–,–,–
CCCCCCCCCCCCCCCC(=O)OC(CO)CO,inactive,inactive,inactive,inactive,–,–,–,–
CC1C(c2ccccc2)OC(=O)N1C (stereo not given),inactive,inactive,inactive,inactive,–,–,–,–
CC(=O)O[C@@H]1CC2C(C)(C)C(=O)C=C[C@]2(C)C2CC[C@]3(C)C(=CC[C@H]3C3CO[C@@H](C(C)(C)O)[C@H](O)C3)[C@@]21C (stereo not given in full),inactive,inactive,inactive,inactive,–,–,–,–
COc1cc(OC)cc(-c2ccc3ncc4ccc(=O)n(-c5ccc(N6CCNCC6)c(C(F)(F)F)c5)c4c3c2)c1,10.9 µM (active),6.85 µM (active),1.93 µM (active),3.06 µM (active),–,–,–,–
O=c1c2c(O)cc(O)cc2oc2c(O)ccc(O[C@H]3O[C@@H](CO)[C@H](O)[C@@H](O)[C@@H]3O)c12,inactive,inactive,inactive,inactive,–,–,–,–
CC1(C)CCC[C@]2(C)[C@H]3Cc4cc(O)ccc4O[C@]3(C)CC[C@@H]12,inactive,inactive,inactive,inactive,–,–,–,–
CCCCCCCCc1ccc(-c2ccc(C(=O)O)cc2)cc1,inactive,inactive,inactive,inactive,–,–,–,–
CCCCC[C@H](O)/C=C/[C@H]1OC(O)C[C@H](O)[C@@H]1C/C=C\CC(=O)O (stereo not given in full),–,–,–,–,-6.19% [at 0.757 µM],12.3% [at 0.757 µM],-0.195% [at 0.757 µM],5.45% [at 0.757 µM]
Cn1cc(C=C2C(=O)Nc3cccnc32)c2ccccc21,inactive,inactive,inactive,inactive,–,–,–,–
O=c1ccc2cc3ccoc3c(O)c2o1,inactive,inactive,inactive,inactive,–,–,–,–
NCc1ccccc1,inactive,inactive,inactive,inactive,–,–,–,–

# Source: PubChem BioAssay (NCATS)
